According to PubChem BioAssay (Tox21):
Results filed as inconclusive are left out. Activity calls are given as the source filed them. Unless noted, calls follow the shape of the dose curve; as a rule, active = well fitted curve in the direction sought with a large enough effect in the repeat runs; inconclusive = weak or mixed curves; inactive = no such curve, though single readings can be large; an effect the other way counts as inactive or inconclusive.

Legend:
[1] = A CellTox Green Cytotoxicity Assay to monitor cytotoxicity in HepG2 cells - 8 hour (AID 1224890); also: nearly all actives have a fitted effect of over 45% in size
How it was run: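 Cells and non-lytic dye reagent are dispensed together (600 HepG2 cells/well) and incubated 5 h before DMSO compound transfer. Kinetic fluorescence is then recorded in the same wells during 40 h at 37 C.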

[2] = qHTS assay to identify small molecule antagonists of the estrogen receptor alpha (ER-alpha) signaling pathway using the BG1 cell line in the presence of 0.1 nM 17-beta-estradiol - cell viability counter screen (AID 1259241); also: nearly all actives have a fitted effect of over 40% in size
How it was run: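 Following 5 days in phenol red-free medium with charcoal-stripped serum, VM7Luc4E2 cells received test compounds alongside 0.1 nM 17beta-estradiol (final) at 37C for 22 hr. Live cells were then quantified via protease-substrate fluorescence.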

[3] = target: Estrogen receptor (Homo sapiens) (UniProt P03372); assay: qHTS assay to identify small molecule antagonists of the estrogen receptor alpha (ER-alpha) signaling pathway using the BG1 cell line in the presence of 0.1 nM 17-beta-estradiol (AID 1259244); also: nearly all actives have a fitted effect of over 50% in size; also: potency is read from the fitted curve at half-maximal effect
Estrogen receptor (Homo sapiens), sequence (P03372 whole entry, looked up): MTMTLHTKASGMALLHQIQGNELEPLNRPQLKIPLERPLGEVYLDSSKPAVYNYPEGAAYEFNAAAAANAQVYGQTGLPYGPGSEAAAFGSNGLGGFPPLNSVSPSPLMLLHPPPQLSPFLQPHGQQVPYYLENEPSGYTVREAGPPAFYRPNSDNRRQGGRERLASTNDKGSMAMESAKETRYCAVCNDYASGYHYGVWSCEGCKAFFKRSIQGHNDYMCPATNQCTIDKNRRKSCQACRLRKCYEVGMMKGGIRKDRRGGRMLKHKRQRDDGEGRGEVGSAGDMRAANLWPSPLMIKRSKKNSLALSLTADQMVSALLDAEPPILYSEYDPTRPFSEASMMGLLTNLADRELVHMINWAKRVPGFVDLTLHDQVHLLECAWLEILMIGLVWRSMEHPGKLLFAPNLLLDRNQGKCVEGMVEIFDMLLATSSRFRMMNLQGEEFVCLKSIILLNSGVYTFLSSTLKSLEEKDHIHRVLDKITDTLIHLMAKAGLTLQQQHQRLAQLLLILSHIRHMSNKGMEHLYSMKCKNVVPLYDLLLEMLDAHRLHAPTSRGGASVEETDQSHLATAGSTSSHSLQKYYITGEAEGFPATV
How it was run: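 Antagonist mode: compounds in DMSO are pinned onto VM7Luc4E2 reporter cells, 0.1 nM final 17beta-estradiol is added, and after 22 h at 37C luciferase luminescence is measured with ONE-Glo.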

[4] = qHTS assay to identify small molecule HDAC inhibitors (AID 1259364); also: potency is read from the fitted curve at half-maximal effect;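 also: wild-type HCT-116 cells with endogenous class I/II HDAC activity; nearly all actives have a fitted effect of over 45% in size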
How it was run: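 Cells (HCT-116, wild type) are seeded at 1,500 per well, incubated overnight, treated with compound in DMSO for 2 hr, then developed with HDAC-Glo I/II reagent for 30 min at room temperature.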

[5] = qHTS assay to identify small molecule HDAC inhibitors - cell viability counter screen (AID 1259365); also: series mostly up to about 92 µM; nearly all actives have a fitted effect of over 50% in size
How it was run: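 HCT-116 wild-type, overnight attachment; 2hr drug exposure, 37C; CellTiter-Glo luminescent ATP readout after 30min RT.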

[6] = qHTS assay to identify small molecule agonists of the sonic hedgehog signaling (Shh) pathway - cell viability counter screen (AID 1259366); also: nearly all actives have a fitted effect of over 50% in size; also: potency is read from the fitted curve at half-maximal effect
How it was run: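 Compounds in DMSO were pin-transferred onto 3T3 Gli1-Luc cells that had settled 4hr; plates then stood 24hr at 37C and 5% CO2. One hour before the end, CellTiter-Fluor was added and fluorescence recorded.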

[7] = qHTS assay to identify small molecule antagonists of the sonic hedgehog signaling (Shh) pathway - cell viability counter screen (AID 1259367); also: nearly all actives have a fitted effect of over 55% in size
How it was run: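 Viability was read by CellTiter-Fluor fluorescence in the same wells, reagent added 23 hr into compound treatment and incubated 1 hr at 37C. The 3T3 Gli1-Luc reporter cells (2,000/well) received conditioned medium after compound and ran 24 hr.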

[8] = qHTS assay to identify small molecule agonists of the sonic hedgehog signaling (Shh) pathway (AID 1259368; calls by dose curve;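 also: NIH/3T3-derived 3T3Gli1-Luc cells carrying a stable Gli1-driven firefly luciferase reporter; series mostly up to about 92 µM; nearly all actives have a fitted effect of over 15% in size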)
How it was run: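 Cells of a mouse NIH/3T3 clone stably expressing luciferase under the Gli1 transcriptional response element are exposed to test chemicals for 24 hr at 37 C. Pathway activation is detected as a rise in luminescence.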

[9] = qHTS assay to identify small molecule antagonists of the sonic hedgehog signaling (Shh) pathway (AID 1259369; calls by dose curve; also: nearly all actives have a fitted effect of over 45% in size; also: potency is read from the fitted curve at half-maximal effect)
How it was run: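 Cells are plated and held 4hr at 37 C, compounds (DMSO) are pinned in, conditioned medium is added to stimulate the pathway, and after 24hr luciferase reagent is added for 30min before luminescence is read.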

[10] = target: Estrogen receptor beta (Homo sapiens) (UniProt Q92731); assay: qHTS assay to identify small molecule agonists of the estrogen receptor beta (ER-beta) signaling pathway (AID 1259377; active = well fitted activation curve with a large enough effect in the signal ratio in the repeat runs, not every such curve was filed as active; the % refers to the signal ratio)
Estrogen receptor beta (Homo sapiens), sequence (Q92731 whole entry, looked up): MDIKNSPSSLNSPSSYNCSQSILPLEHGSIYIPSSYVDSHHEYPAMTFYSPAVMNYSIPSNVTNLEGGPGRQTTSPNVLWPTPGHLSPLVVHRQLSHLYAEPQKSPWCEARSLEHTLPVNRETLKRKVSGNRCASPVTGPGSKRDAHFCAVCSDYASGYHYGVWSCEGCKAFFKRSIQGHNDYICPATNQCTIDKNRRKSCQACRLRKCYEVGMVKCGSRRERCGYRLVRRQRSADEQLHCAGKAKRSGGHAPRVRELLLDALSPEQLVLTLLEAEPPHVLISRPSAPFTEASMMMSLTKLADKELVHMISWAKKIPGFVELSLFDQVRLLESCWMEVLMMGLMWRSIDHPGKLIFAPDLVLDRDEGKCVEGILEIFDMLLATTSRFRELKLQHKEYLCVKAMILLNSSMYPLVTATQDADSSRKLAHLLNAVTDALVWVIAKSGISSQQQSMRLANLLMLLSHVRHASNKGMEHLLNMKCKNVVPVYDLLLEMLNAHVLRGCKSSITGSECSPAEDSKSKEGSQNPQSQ
How it was run: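 qHTS in ER-beta-UAS-bla HEK293T cells: 6 hr settling, then 16 hr compound at 37C, then LiveBLAzer substrate 2 h at RT before fluorescence reading.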

[11] = target: Estrogen receptor beta (Homo sapiens) (UniProt Q92731); assay: qHTS assay to identify small molecule antagonists of the estrogen receptor beta (ER-beta) signaling pathway (AID 1259378; active = well fitted inhibition curve with a large enough effect in the signal ratio in the repeat runs, not every such curve was filed as active; the % refers to the signal ratio)
How it was run: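 Antagonist mode: compounds added to beta-lactamase reporter HEK293T ER-beta-UAS cells stimulated with E2 (1nM final), 16 hr at 37C. LiveBLAzer B/G FRET substrate, 2 hours room temperature, fluorescence read-out.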

[12] = qHTS assay to identify small molecule agonists of the androgen receptor (AR) signaling pathway in the presence of an antagonist - cell viability counter screen (AID 1259379);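 also: MDA-kb2 human breast cancer cells carrying an MMTV luciferase reporter; series mostly up to about 92 µM; nearly all actives have a fitted effect of over 25% in size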
How it was run: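 Cytotoxicity is assessed by CellTiter-Fluor in MDA-kb2 cells carrying an MMTV-driven luciferase reporter. Cells receive 3.0uM nilutamide plus compounds at 15 concentrations and incubate 16 hr at 37C without CO2 before fluorescence reading.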

[13] = qHTS assay to identify small molecule agonists of the estrogen receptor beta (ER-beta) signaling pathway - cell viability counter screen (AID 1259380); also: nearly all actives have a fitted effect of over 30% in size; also: potency is read from the fitted curve at half-maximal effect
How it was run: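 Cytotoxicity is measured in parallel with the reporter screen: after 16 hr compound exposure at 37C and a 2 hr LiveBLAzer step, CellTiter-Glo is added to the same ER-beta-UAS-bla HEK293T wells and luminescence read after 30 min.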

[14] = qHTS assay to identify small molecule antagonists of the estrogen receptor beta (ER-beta) signaling pathway - cell viability counter screen (AID 1259382);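 also: HEK293T cells carrying ER-beta-UAS-bla reporter stimulated with estradiol; series mostly up to about 92 µM; nearly all actives have a fitted effect of over 55% in size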
How it was run: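 Cytotoxicity counter screen multiplexed with the beta-lactamase antagonist assay: GripTite HEK293T ER-beta-bla cells were treated 16 hr with test chemicals in the presence of 1nM 17-beta-estradiol, and viability was measured by CellTiter-Glo.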

[15] = target: Estrogen receptor (Homo sapiens) (UniProt P03372); assay: qHTS assay to identify small molecule agonists of the estrogen receptor alpha (ER-alpha) signaling pathway in the presence of an antagonist (AID 1259383; calls by dose curve; also: top concentration of the series differs between compounds; nearly all actives have a fitted effect of over 15% in size)
How it was run: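 Agonist-mode confirmation in the presence of the ER antagonist ICI-182,780 at 10.0nM final. Breast-derived VM7Luc4E2 reporter cells were exposed to compounds for 22hr, and ERE-driven luciferase was quantified by luminescence.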

[16] = qHTS assay to identify small molecule antagonists of the androgen receptor (AR) signaling pathway using the MDA cell line in the presence of 0.5 nM R1881 - cell viability counter screen (AID 1259242); also: nearly all actives have a fitted effect of over 45% in size
How it was run: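 Steps: plate MDA-kb2 cells, rest 5 hr at 37C without CO2; pin in compounds in DMSO; add R1881 to 0.5 nM final; incubate 16 hr; add CellTiter-Fluor, 30 min; read fluorescence.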

[17] = target: Androgen receptor (Homo sapiens) (UniProt P10275); assay: qHTS assay to identify small molecule antagonists of the androgen receptor (AR) signaling pathway using the MDA cell line in the presence of 0.5 nM R1881 (AID 1259243); also: nearly all actives have a fitted effect of over 50% in size
Androgen receptor (Homo sapiens), sequence (P10275 whole entry, looked up): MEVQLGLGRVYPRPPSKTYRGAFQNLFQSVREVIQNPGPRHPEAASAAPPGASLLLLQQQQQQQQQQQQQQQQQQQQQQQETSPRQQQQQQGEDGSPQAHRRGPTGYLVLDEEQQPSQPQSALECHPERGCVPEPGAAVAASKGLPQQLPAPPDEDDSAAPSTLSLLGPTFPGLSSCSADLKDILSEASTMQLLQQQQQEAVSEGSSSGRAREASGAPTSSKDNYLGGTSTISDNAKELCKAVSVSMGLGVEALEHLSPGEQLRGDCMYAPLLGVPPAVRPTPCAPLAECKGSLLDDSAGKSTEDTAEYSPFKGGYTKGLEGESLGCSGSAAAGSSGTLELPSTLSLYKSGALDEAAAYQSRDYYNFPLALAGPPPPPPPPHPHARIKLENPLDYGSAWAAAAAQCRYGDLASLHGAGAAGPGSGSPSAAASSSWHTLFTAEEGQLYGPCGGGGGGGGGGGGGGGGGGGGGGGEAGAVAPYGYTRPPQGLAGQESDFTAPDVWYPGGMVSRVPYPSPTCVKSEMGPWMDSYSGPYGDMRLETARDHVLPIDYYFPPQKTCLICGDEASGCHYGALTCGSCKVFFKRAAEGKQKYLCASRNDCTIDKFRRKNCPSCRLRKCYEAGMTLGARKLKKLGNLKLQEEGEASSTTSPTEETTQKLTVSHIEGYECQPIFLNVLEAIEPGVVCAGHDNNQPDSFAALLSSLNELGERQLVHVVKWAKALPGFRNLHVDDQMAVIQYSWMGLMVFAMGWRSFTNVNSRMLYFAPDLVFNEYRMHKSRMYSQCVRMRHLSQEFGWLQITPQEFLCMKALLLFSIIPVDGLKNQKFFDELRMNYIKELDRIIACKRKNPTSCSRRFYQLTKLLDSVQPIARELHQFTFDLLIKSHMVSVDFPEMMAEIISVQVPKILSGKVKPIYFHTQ
How it was run: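 Stably transfected MDA-kb2 cells express luciferase from an MMTV promoter bearing both AR and GR response elements. Compounds plus 0.5 nM R1881 (final) were incubated 16 hr at 37C without CO2, then luminescence measured.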

[18] = target: Androgen receptor (Homo sapiens) (UniProt P10275); assay: qHTS assay to identify small molecule agonists of the androgen receptor (AR) signaling pathway in the presence of an antagonist (AID 1259381; calls by dose curve; also: nearly all actives have a fitted effect of over 15% in size)
How it was run: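 Agonist-mode confirmation screen: human MDA-kb2 cells stably expressing luciferase under an MMTV promoter bearing AR and GR response elements, co-treated with 3.0uM nilutamide (final). Luminescence measured after 16hr compound incubation.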

[19] = qHTS assay to identify small molecule agonists or antagonists of the thyroid stimulating hormone receptor (TSHR) signaling pathway - wild type cell line counter screen (AID 1259384; calls by dose curve)
How it was run: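 Counter screen in untransfected Hek293: compounds (15-point titration, triplicate) plus phosphodiesterase inhibitor Ro20-1724 added after 18 h plating; 30 min RT. Intracellular cAMP via competitive d2/cryptate immunoassay, 1 h incubation.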

[20] = qHTS assay to identify small molecule phospholipidosis (PLD) inducers (AID 1259344; active = well fitted curve in the direction sought with a large enough effect; an effect the other way counts as inactive or inconclusive)
How it was run: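 Phospholipid accumulation was scored by imaging: fixed, Hoechst-counterstained HepG2 cells stained with LipidTOX Red after 24 h compound exposure at 37 C. Read-outs were pit count and pit intensity per well or per cell, with amiodarone and DMSO controls.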

Measured: Potency

CC(=O)c1cccnc1
not listed: [16] | [17] | [18] | [19] | [20]
inactive: all other assays above

Cc1ccc(Cl)c(OCC(O)CNC(C)(C)C)c1 (centres undefined)
not listed: [2] | [13] | [17] | [18] | [19] | [20]
inactive: all other assays above

CCOc1ccc(NC(C)=O)cc1N
not listed: [2] | [7] | [9] | [20]
inactive: all other assays above

CCCCOC(=O)CC#N
active: [9] 32.1 µM
not listed: [10] | [11] | [16] | [17] | [18] | [20]
inactive: all other assays above

O=C(c1ccc(Cl)cc1)c1ccc(Cl)cc1
not listed: [2] | [20]
inactive: all other assays above

O=Cc1ccc([N+](=O)[O-])cc1
not listed: [7] | [10] | [11] | [15] | [16] | [17] | [18] | [20]
inactive: all other assays above

CC/C=C/CCO
not listed: [3] | [10] | [15] | [16] | [17] | [18] | [19] | [20]
inactive: all other assays above

OCC(O)c1ccccc1 (centres undefined)
not listed: [10] | [11] | [13] | [14] | [16] | [17] | [18] | [20]
inactive: all other assays above

CCCC1CCCC(=O)O1 (centres undefined)
not listed: [2] | [17] | [18] | [20]
inactive: all other assays above

Cc1cc(N)n(-c2ccccc2)n1
active: [4] 27.3 µM
not listed: [16] | [17] | [18] | [20]
inactive: all other assays above

Cc1ccc2ccccc2c1[N+](=O)[O-]
not listed: [9] | [16] | [17] | [18] | [20]
inactive: all other assays above

Oc1ccc(CCNCCCCCCNCCc2ccccc2)cc1O
active: [6] 29.8 µM | [9] 9.44 µM
not listed: [2] | [7] | [10] | [11] | [14] | [17] | [18]
inactive: all other assays above

COc1cc(CNC(=O)CCCC/C=C/C(C)C)ccc1O
active: [3] 59.5 µM
not listed: [2] | [10] | [11] | [12] | [13] | [17] | [18]
inactive: all other assays above

CC1(C)CC(O)CC(C)(C)N1[O]
not listed: [16] | [17] | [18] | [20]
inactive: all other assays above

COc1cc(C)c(Cc2cnc(N)nc2N)cc1OC
not listed: [2] | [9] | [10] | [11] | [12] | [17] | [18] | [19]
inactive: all other assays above

CC(C)(C)NCC(O)COc1ccc(NC(=O)NC2CCCCC2)cc1 (centres undefined)
not listed: [2] | [17] | [18]
inactive: all other assays above

N#Cc1ccc(CC(=O)c2cccc(C(F)(F)F)c2)cc1
inactive: [1] | [16] | [4] | [5] | [6] | [7] | [8] | [12] | [14] | [19]

O=C1CCCN1CCO
active: [13] 43.3 µM
not listed: [2] | [10] | [14] | [17] | [18] | [20]
inactive: all other assays above

Cc1c(-c2cccnc2)c2ccccc2n1CCCCC(=O)O
not listed: [2] | [3] | [15] | [17] | [18] | [20]
inactive: all other assays above
